From paper PMC7862700, “An all-to-all approach to the identification of sequence-specific readers for epigenetic DNA modifications on cytosine”

Assays:
Assay in all cases: DAPPL (digital affinity profiling via proximity ligation, sequencing); 10 mM Tris-HCl pH 7.5, 50 mM NaCl, 1 mM DTT, 4% glycerol, room temperature, 30 min; GST-TFs on glutathione beads, 16-mer random dsDNA library, 0.1% formaldehyde crosslink after washing; high values mean tight binding
Conditions in all cases: protein: recombinant; tags: N-terminal GST; dsDNA, one strand shown
ERF = target: T1, ERF (Homo sapiens, UniProt P50548 1-548)
T1 sequence: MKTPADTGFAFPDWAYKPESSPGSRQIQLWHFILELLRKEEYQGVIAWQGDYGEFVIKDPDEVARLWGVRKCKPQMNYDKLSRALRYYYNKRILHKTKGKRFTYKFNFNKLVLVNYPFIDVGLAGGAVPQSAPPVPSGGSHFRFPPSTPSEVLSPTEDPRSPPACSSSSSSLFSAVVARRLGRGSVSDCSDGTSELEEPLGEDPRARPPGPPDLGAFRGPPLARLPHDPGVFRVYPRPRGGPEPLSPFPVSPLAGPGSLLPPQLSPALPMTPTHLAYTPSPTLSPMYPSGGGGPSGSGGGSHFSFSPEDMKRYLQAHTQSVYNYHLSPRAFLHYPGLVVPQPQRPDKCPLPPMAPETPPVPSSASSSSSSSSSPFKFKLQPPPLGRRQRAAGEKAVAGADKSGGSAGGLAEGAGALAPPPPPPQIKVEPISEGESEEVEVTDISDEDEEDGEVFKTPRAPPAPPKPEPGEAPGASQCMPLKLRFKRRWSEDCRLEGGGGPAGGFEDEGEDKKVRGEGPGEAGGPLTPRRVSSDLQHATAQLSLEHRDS
In short: (§1)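 The binding signal reported is, for every hexamer, its read frequency for a factor over its read frequency for the tag-only sample. Reads came from pools of yeast-expressed, GST-fused human transcription factors on glutathione beads, barcoded with DNA and mixed with that sample, which were incubated with 200 nmole of a random double-stranded 16-mer DNA library in Tris/NaCl/DTT/glycerol buffer at room temperature for 30 min. After washing, the pools were crosslinked with 0.1% formaldehyde, proximity-ligated with BsaI/T4 ligase for 1 h at 37 °C, PCR-amplified and sequenced on an Illumina NextSeq500.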

ETV3L = target: T2, ETV3L (Homo sapiens, UniProt Q6ZN32 1-361)
T2 sequence: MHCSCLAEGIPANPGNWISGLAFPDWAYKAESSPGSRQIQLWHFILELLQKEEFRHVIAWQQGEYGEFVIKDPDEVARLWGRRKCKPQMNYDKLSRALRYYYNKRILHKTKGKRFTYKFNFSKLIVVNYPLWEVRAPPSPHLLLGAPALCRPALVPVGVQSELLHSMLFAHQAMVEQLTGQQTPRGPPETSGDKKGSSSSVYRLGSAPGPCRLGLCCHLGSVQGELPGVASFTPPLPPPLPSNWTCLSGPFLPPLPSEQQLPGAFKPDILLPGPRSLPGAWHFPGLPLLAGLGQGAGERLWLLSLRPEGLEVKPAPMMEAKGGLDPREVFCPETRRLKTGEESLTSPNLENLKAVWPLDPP
In short: as §1

ETS2 = target: T3, ETS2 (Homo sapiens, UniProt P15036 1-469)
T3 sequence: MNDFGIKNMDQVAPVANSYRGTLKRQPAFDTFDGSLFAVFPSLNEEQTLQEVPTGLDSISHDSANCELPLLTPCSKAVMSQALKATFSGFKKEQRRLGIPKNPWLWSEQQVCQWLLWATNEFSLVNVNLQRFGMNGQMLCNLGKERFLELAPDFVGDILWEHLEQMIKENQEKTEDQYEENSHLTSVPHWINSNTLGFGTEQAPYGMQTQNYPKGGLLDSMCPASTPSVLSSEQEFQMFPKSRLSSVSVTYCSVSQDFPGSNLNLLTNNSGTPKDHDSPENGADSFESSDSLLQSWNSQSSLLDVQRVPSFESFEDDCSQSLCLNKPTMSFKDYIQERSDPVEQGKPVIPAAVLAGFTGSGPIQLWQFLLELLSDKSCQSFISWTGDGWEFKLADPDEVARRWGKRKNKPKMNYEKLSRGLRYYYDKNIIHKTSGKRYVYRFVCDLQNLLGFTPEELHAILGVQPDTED
In short: as §1

SPDEF = target: T4, SPDEF (Homo sapiens, UniProt O95238 1-335)
T4 sequence: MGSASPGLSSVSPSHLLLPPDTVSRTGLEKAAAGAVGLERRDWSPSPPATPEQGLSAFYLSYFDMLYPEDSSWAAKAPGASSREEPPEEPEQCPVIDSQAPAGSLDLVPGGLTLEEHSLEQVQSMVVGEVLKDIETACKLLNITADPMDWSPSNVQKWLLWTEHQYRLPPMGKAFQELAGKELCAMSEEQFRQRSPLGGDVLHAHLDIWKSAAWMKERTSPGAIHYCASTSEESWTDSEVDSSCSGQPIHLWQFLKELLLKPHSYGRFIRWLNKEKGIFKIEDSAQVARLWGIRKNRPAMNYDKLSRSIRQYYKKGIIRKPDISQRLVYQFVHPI
In short: as §1

ETV7 = target: T5, ETV7 (Homo sapiens, UniProt Q9Y603 1-341)
T5 sequence: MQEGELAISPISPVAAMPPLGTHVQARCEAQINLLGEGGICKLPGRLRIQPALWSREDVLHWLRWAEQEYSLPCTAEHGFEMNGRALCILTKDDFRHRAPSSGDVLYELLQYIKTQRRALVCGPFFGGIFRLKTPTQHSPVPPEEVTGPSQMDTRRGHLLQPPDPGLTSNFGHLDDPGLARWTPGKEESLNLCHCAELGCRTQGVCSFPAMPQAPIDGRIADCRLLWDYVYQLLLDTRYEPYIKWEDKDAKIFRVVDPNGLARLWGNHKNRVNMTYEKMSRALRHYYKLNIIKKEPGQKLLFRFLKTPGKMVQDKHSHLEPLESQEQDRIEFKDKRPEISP
In short: as §1

ELF5 = target: T6, ELF5 (Homo sapiens, UniProt Q9UKW6-2 1-255)
T6 sequence: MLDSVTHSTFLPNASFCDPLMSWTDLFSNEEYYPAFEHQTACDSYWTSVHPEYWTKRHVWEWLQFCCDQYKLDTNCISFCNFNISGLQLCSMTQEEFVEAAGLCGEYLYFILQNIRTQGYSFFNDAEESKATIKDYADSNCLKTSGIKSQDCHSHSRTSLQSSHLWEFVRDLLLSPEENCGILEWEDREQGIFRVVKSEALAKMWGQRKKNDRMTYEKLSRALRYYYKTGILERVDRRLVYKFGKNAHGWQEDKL
In short: as §1

ETV3 = target: T7, ETV3 (Homo sapiens, UniProt P41162-2 1-143)
T7 sequence: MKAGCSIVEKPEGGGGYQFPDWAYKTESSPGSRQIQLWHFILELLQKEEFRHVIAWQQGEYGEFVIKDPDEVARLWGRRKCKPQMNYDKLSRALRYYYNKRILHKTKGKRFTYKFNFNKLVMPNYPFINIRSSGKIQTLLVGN
In short: as §1

ETV6 = ETV6 (Homo sapiens, UniProt P41212 1-452)
In short: as §1

Sequence of ETV6 (P41212 whole entry): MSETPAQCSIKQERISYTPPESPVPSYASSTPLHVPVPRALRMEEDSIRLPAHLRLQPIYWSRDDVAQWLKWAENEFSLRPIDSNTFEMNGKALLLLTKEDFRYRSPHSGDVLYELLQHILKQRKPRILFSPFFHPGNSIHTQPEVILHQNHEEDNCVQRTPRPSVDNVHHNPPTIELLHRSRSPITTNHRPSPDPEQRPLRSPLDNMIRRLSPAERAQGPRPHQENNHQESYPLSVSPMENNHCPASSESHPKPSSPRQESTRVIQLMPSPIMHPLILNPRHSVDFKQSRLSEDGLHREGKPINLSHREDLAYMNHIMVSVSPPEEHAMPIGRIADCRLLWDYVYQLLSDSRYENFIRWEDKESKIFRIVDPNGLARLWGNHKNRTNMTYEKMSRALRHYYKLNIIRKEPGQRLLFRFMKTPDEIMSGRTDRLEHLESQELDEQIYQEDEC

| Sequence | binding signal (ERF) | binding signal (ETV3L) | binding signal (ETS2) | binding signal (SPDEF) | binding signal (ETV7) | binding signal (ELF5) | binding signal (ETV3) | binding signal (ETV6) |
| --- | --- | --- | --- | --- | --- | --- | --- | --- |
| CACGCC | 1.21 fold enrichment (6-mer frequency, TF over GST control) | 1.2 fold enrichment (6-mer frequency, TF over GST control) | 1.09 fold enrichment (6-mer frequency, TF over GST control) | 1.05 fold enrichment (6-mer frequency, TF over GST control) | 1.12 fold enrichment (6-mer frequency, TF over GST control) | 1.1 fold enrichment (6-mer frequency, TF over GST control) | 1.2 fold enrichment (6-mer frequency, TF over GST control) | 1.17 fold enrichment (6-mer frequency, TF over GST control) |
| CGACCA | 1.19 fold enrichment (6-mer frequency, TF over GST control) | 1.33 fold enrichment (6-mer frequency, TF over GST control) | 1.29 fold enrichment (6-mer frequency, TF over GST control) | 1.24 fold enrichment (6-mer frequency, TF over GST control) | 1.16 fold enrichment (6-mer frequency, TF over GST control) | 1.2 fold enrichment (6-mer frequency, TF over GST control) | 1.2 fold enrichment (6-mer frequency, TF over GST control) | 1.33 fold enrichment (6-mer frequency, TF over GST control) |
| CCTCGT | 1.23 fold enrichment (6-mer frequency, TF over GST control) | 1.2 fold enrichment (6-mer frequency, TF over GST control) | 1.25 fold enrichment (6-mer frequency, TF over GST control) | 1.19 fold enrichment (6-mer frequency, TF over GST control) | 1.17 fold enrichment (6-mer frequency, TF over GST control) | 1.4 fold enrichment (6-mer frequency, TF over GST control) | 1.27 fold enrichment (6-mer frequency, TF over GST control) | 1.23 fold enrichment (6-mer frequency, TF over GST control) |
| GGTTTG | 1.26 fold enrichment (6-mer frequency, TF over GST control) | 1.16 fold enrichment (6-mer frequency, TF over GST control) | 1.15 fold enrichment (6-mer frequency, TF over GST control) | 1.06 fold enrichment (6-mer frequency, TF over GST control) | 1.11 fold enrichment (6-mer frequency, TF over GST control) | 1.16 fold enrichment (6-mer frequency, TF over GST control) | 1.25 fold enrichment (6-mer frequency, TF over GST control) | 1.17 fold enrichment (6-mer frequency, TF over GST control) |
| AACATG | 1.21 fold enrichment (6-mer frequency, TF over GST control) | 1.17 fold enrichment (6-mer frequency, TF over GST control) | 1.14 fold enrichment (6-mer frequency, TF over GST control) | 1.11 fold enrichment (6-mer frequency, TF over GST control) | 1.05 fold enrichment (6-mer frequency, TF over GST control) | 1.15 fold enrichment (6-mer frequency, TF over GST control) | 1.11 fold enrichment (6-mer frequency, TF over GST control) | 1.25 fold enrichment (6-mer frequency, TF over GST control) |
| AGCATT | 1.04 fold enrichment (6-mer frequency, TF over GST control) | 1.06 fold enrichment (6-mer frequency, TF over GST control) | 1.11 fold enrichment (6-mer frequency, TF over GST control) | 1.02 fold enrichment (6-mer frequency, TF over GST control) | 1.14 fold enrichment (6-mer frequency, TF over GST control) | 1.1 fold enrichment (6-mer frequency, TF over GST control) | 1.09 fold enrichment (6-mer frequency, TF over GST control) | 1.14 fold enrichment (6-mer frequency, TF over GST control) |
| AACGAA | 1.12 fold enrichment (6-mer frequency, TF over GST control) | 1.16 fold enrichment (6-mer frequency, TF over GST control) | 1.18 fold enrichment (6-mer frequency, TF over GST control) | 1.1 fold enrichment (6-mer frequency, TF over GST control) | 1.25 fold enrichment (6-mer frequency, TF over GST control) | 1.09 fold enrichment (6-mer frequency, TF over GST control) | 1.11 fold enrichment (6-mer frequency, TF over GST control) | 1.17 fold enrichment (6-mer frequency, TF over GST control) |
| ATCCAC | 1.27 fold enrichment (6-mer frequency, TF over GST control) | 1.05 fold enrichment (6-mer frequency, TF over GST control) | 1.2 fold enrichment (6-mer frequency, TF over GST control) | 1.18 fold enrichment (6-mer frequency, TF over GST control) | 1.18 fold enrichment (6-mer frequency, TF over GST control) | 1.16 fold enrichment (6-mer frequency, TF over GST control) | 1.14 fold enrichment (6-mer frequency, TF over GST control) | 1.25 fold enrichment (6-mer frequency, TF over GST control) |
| ATTTGT | 1.34 fold enrichment (6-mer frequency, TF over GST control) | 1.35 fold enrichment (6-mer frequency, TF over GST control) | 1.36 fold enrichment (6-mer frequency, TF over GST control) | 1.33 fold enrichment (6-mer frequency, TF over GST control) | 1.34 fold enrichment (6-mer frequency, TF over GST control) | 1.26 fold enrichment (6-mer frequency, TF over GST control) | 1.4 fold enrichment (6-mer frequency, TF over GST control) | 1.29 fold enrichment (6-mer frequency, TF over GST control) |
